# Data from ChEMBL document CHEMBL1961873, “Compounds: GSK PKIS; Assays: Nanosyn kinase panel” (2012).
# Target: T1, Dual specificity protein kinase TTK (Homo sapiens) (UniProt P33981)
# T1 sequence (whole entry): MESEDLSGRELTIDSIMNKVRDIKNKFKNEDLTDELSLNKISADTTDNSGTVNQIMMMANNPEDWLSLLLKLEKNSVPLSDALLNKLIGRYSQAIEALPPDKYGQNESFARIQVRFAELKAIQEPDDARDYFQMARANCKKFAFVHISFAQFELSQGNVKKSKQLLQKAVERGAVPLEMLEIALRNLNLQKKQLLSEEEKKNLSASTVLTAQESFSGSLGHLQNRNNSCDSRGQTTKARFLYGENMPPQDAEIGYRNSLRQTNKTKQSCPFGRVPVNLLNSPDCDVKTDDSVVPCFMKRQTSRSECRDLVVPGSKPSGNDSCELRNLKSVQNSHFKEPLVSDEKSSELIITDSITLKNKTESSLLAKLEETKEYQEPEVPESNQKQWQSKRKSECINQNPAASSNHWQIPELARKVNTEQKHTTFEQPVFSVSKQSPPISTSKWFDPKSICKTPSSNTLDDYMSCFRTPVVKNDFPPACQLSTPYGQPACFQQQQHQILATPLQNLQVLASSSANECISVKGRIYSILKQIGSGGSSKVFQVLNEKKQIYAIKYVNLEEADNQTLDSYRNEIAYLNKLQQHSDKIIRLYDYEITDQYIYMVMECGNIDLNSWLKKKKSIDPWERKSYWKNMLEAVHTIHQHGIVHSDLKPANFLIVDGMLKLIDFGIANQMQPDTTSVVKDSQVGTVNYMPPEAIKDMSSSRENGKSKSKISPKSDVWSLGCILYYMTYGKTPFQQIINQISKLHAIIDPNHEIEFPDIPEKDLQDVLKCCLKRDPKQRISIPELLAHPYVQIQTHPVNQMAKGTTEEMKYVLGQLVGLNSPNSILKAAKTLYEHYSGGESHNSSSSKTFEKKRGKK
# Settings: at 0.1 µM
row,Structure (SMILES),inhibition
1,CCn1c(-c2nonc2N)nc2c(C#CC(C)(C)O)nc(OCCNC)cc21,7.19%
2,COC(=O)Nc1nc2cc(Oc3ccc(NC(=O)Nc4cccc(Br)c4)cc3)ccc2[nH]1,5.37%
3,Nc1nccc(-c2c(-c3ccc(F)cc3)nn3cc(C(F)(F)F)ccc23)n1,1.73%
4,CN(C)CCCn1c(-c2nonc2N)nc2cnccc21,8.12%
5,COc1cc(Nc2nccc(-c3cnn4ncccc34)n2)cc(OC)c1,7.15%
6,C[C@@H](Oc1cc(-n2cnc3ccc(OC[C@@H](O)CO)cc32)sc1C(N)=O)c1ccccc1Cl,1.27%
7,N#Cc1cccc(Nc2nccc(-c3cnn4ncccc34)n2)c1,11.2%
8,COc1cc(/C=N/Nc2ncnc3c2cnn3C(C)C)ccc1O,4.56%
9,Nc1ccc(C#Cc2cncnc2Nc2ccc(OCc3cccc(F)c3)c(Cl)c2)cc1,4.2%
10,Cc1ccc2c(c1)/C(=N/Nc1ccc(S(N)(=O)=O)cc1)C(=O)N2,7.53%
11,NC(=O)c1cccc(Nc2nccc(Nc3cccc(F)c3)n2)c1,2.31%
12,NS(=O)(=O)c1ccc(NC=C2C(=O)Nc3ccc4ncsc4c32)cc1,52.1%
13,Cc1ccc2c(-c3ccnc(Nc4cccc(C(F)(F)F)c4)n3)c(-c3ccccc3)nn2n1,10.5%
14,NS(=O)(=O)c1ccc(N/N=C2\C(=O)Nc3ccc(Cl)cc32)cc1,14%
15,COC(=O)c1cncc(/C=C/c2c(C)cc(O)cc2C)c1,6.05%
16,COc1cccc(-n2ncc3c(N/N=C/c4ccc(S(C)(=O)=O)cc4)ncnc32)c1,2.54%
17,CN(C)C(=O)O[C@H]1CN[C@H](C#Cc2cc3ncnc(Nc4ccc(OCc5cccc(F)c5)c(Cl)c4)c3s2)C1,4.75%
